Source: PubChem
HTT aggregate: mutant huntingtin aggregation inhibition; Potency, µM (doses to about 46.1 µM), for the others: at the top dose activity change, negative = inhibition, usual class: inhibitors; PC12 HttQ103-GFP aggregates, Acumen cytometry, 40 h; actives 1.1% (n = 220,000); AID 1688; note: % is set by controls: 0 for no effect and ±100 for the full control effect; nearly all actives have a fitted effect of over 60% in size
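Inducible Q103 Huntingtin exon 1–GFP PC12 line, 1500 cells/well in phenol red free DMEM with 5% equine and 5% calf serum. Tebufenozide 100 nM induced expression; compounds titrated; aggregates quantified by cytometry.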
Tau fibril ThT: inhibitors of human tau fibril formation, thioflavin T binding. P10636. recombinant tau K18 P301L, heparin-induced fibrillization, ThT fluorescence. Potency, µM (highest dose often 57.4 µM), inactives show at the top dose activity, negative = inhibition, actives largely listed as inhibitors. actives 2.1% (n = 270,000); note: % is set by controls: 0 for no effect and ±100 for the full control effect; nearly all actives have a fitted effect of over 55% in size
Target sequence (P10636 561-689 P618L limits assumed): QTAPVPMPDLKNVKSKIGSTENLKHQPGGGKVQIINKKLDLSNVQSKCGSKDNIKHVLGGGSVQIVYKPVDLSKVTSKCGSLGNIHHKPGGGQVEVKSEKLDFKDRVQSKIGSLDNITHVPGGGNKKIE
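Fibril formation assay: tau K18 P301L at 15 uM with trace Alexa 594 label, heparin inducer 20 uM, pH 7 sodium acetate buffer, 37 C for 6 hr; endpoint ThT signal.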
Tau FP inhib: blocks human tau fibril formation measured by polarization. P10636. K18 P301L tau heparin fibrillization, Alexa594 FP, 6 h. Potency, µM (series often up to 57.7 µM), inactives show at the highest dose activity, negative = inhibition, hits mostly inhibitors. actives 0.39% (n = 280,000); note: % is set by controls: 0 for no effect and ±100 for the full control effect; nearly all actives have a fitted effect of over 55% in size
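K18 P301L tau (15 uM unlabeled/0.24 uM Alexa 594-labeled, final) + compound + heparin 20 uM final; 100 mM NaOAc pH 7; 6 hr 37 C; ThT 30 uM final added, 1 hr RT; FP ex 555/em 632 nm.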
HTT ATP protect: Huntington cell model cytoprotection by ATP luminescence; Potency, µM (titrated, usually from 56.4 µM), for inactives: cytoprotection (ATP increase), most hits filed as activators; AID 1471; PC12 HTT-Q103 induced, cytoprotection, ATP luminescence, 40 h; actives 0.14% (n = 230,000); note: % of control where 0% means no effect; nearly all actives have a fitted effect of over 45% in size
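Quantitative HTS on tebufenozide-induced (100 nM) PC12 cells expressing HTTQ103 exon 1–GFP; compounds tested as a concentration series; survival measured via cellular ATP.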
Tau fluor cs: counter-screen for tau fibril formation inhibitors; tau K18 P301L (four-repeat tau fragment) Alexa594 fluorescence, heparin fibrillization; actives 0.93% (n = 280,000); AID 1463; Potency, µM (titrated, usually from 57.7 µM), without a hit: at the top dose activity change, negative = decrease; note: % is set by controls: 0 for no effect and ±100 for the full control effect; nearly all actives have a fitted effect of over 55% in size
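Human K18 P301L tau (15 uM unlabeled plus 0.24 uM Alexa 594-labeled, final) in 100 mM sodium acetate pH 7 was mixed with compound and 20 uM heparin and incubated 6 hr at 37 C.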
The depositor's hits bear a star; [ ] = remark or other dose. This is a sample that favours compounds with a hit; in the whole collection about 3.7% have one here. Calls come from the whole dose curve; as a rule, active = well fitted curve in the direction sought with a large enough effect; inconclusive = small, poorly fitted or top-dose-only effect, or another doubt; inactive = no such curve, though single readings can be large; an effect the other way counts as inactive or inconclusive. Potency is the fitted concentration of half-maximal effect.

What do the screens show for `COC(=O)N[C@@H](c1ccc(Br)cc1)C(C(=O)OC)C(=O)OC`?
Tau fibril ThT: -8%; Tau FP inhib: -7%; HTT ATP protect: -25%; Tau fluor cs: -11%

Results for COc1ccc(CNCc2cccc(Oc3ccccc3)c2)cc1 ?
HTT aggregate: 2.8µM*; Tau fibril ThT: -4%; Tau FP inhib: 4%; HTT ATP protect: -54%; Tau fluor cs: -5%

How did Oc1[nH]c2ccc(Br)cc2c1N=NC(=S)NCC1CCCO1 (stereo not given) do in these assays?
HTT aggregate: -22%[9.22 µM]; Tau fibril ThT: 16µM*; Tau FP inhib: 6%; HTT ATP protect: -11%[10 µM]; Tau fluor cs: 14µM*[quencher]

Results for CC(/C=N/N1CCN(c2ccccc2)CC1)=C\c1ccco1 ?
HTT aggregate: 17%; Tau fibril ThT: inconclusive; Tau FP inhib: 2%; HTT ATP protect: 5%; Tau fluor cs: -24%

Results for COC(=O)C1=C(C)NC2=C(C(=O)c3ccccc32)C1c1cccc(OC)c1 (stereo not given) ?
HTT aggregate: 5%[9.22 µM]; Tau FP inhib: 12%; HTT ATP protect: 8%[10 µM]; Tau fluor cs: -12%

What do the screens show for `CN1/C(=C\C=C2/SC(=S)N(CC(=O)O)C2=O)C(C)(C)c2ccccc21`?
HTT aggregate: -40%[9.22 µM]; Tau fibril ThT: 4µM*; Tau FP inhib: -11%; HTT ATP protect: inconclusive; Tau fluor cs: inconclusive

How did Cc1cccc(C(=O)O)c1C[C@H]1NCC[C@H]2c3ccccc3N[C@@H]12 do in these assays?
HTT ATP protect: 7%[10 µM]

How did CC[n+]1c(/C=C2\Sc3ccccc3N2C)ccc2cccc(C)c21 do in these assays?
HTT aggregate: 1µM*; Tau fibril ThT: 20µM*; Tau FP inhib: inconclusive; HTT ATP protect: -88%[10 µM]; Tau fluor cs: 28%

How did Cc1cc(C)c2c(N)c3cccc(C)c3nc2n1 do in these assays?
HTT aggregate: 13µM*; Tau fibril ThT: inconclusive; Tau FP inhib: -3%; Tau fluor cs: -19%

What do the screens show for `O=C(Nc1ccc(Cl)cc1)c1ccc2c(c1)N(Cc1ccccc1)C(=O)c1ccccc1S2(=O)=O`?
Tau fibril ThT: 5%; Tau FP inhib: inconclusive; Tau fluor cs: inconclusive

How did CCCSc1nc(-c2ccc(OC)cc2)cc(-c2ccccc2OC)c1C#N do in these assays?
Tau fibril ThT: 22µM*; Tau FP inhib: 25µM*; Tau fluor cs: inconclusive

Results for S=C(Nc1ccccc1)Nc1ccc2cn[nH]c2c1 ?
HTT aggregate: -14%[9.22 µM]; Tau fibril ThT: 8.9µM*; Tau FP inhib: -12%; HTT ATP protect: -4%[10 µM]; Tau fluor cs: inconclusive

What do the screens show for `CC1=C(C(=O)OCc2ccc(C)cc2)C(c2cccc(F)c2F)CC(=O)N1` (stereo not given)?
Tau fibril ThT: -11%; Tau FP inhib: -12%; Tau fluor cs: -27%

How did CCCOC(=O)c1ccc(Oc2cn[nH]c2-c2ccc(OCC(=O)NN)cc2O)cc1 do in these assays?
HTT aggregate: 19%[9.22 µM]; Tau fibril ThT: -6%; Tau FP inhib: 6%; HTT ATP protect: 1%[10 µM]; Tau fluor cs: 28µM*[quencher]

What do the screens show for `O=c1cc(-c2ccccc2)[nH]n1-c1ccc([N+](=O)[O-])cc1`?
HTT aggregate: inconclusive; Tau fibril ThT: 13µM*; Tau FP inhib: 5%; HTT ATP protect: -16%; Tau fluor cs: inconclusive

How did C/C(=N\Nc1nc(C)c(C)s1)c1ccc([N+](=O)[O-])cc1 do in these assays?
HTT aggregate: 3%; Tau fibril ThT: 14µM*; Tau FP inhib: 9%; HTT ATP protect: 22%[10 µM]; Tau fluor cs: inconclusive

How did CCOc1ccc(S(=O)(=O)Nc2cccc(Cl)c2)cc1 do in these assays?
HTT ATP protect: -24%[0.074 µM]

What do the screens show for `CSCCC(NC(=O)OCc1ccccc1)C(=O)O` (stereo not given)?
HTT aggregate: 3%; Tau fibril ThT: -1%; Tau FP inhib: -4%; HTT ATP protect: -8%[1.9 µM]; Tau fluor cs: 2%

How did COc1cccc2c1C(=O)c1c(O)c3c(c(O)c1C2=O)C[C@](O)(C(=O)CO)C[C@@H]3O[C@H]1C[C@H](N)[C@@H](O)[C@H](C)O1 do in these assays?
HTT aggregate: -3%; HTT ATP protect: -26%

How did Cc1cc(C)cc(C(=O)N2CC(=O)Nc3ccc(C)cc3C2c2ccccc2)c1 (stereo not given) do in these assays?
Tau fibril ThT: -20%; Tau FP inhib: 2%; Tau fluor cs: -13%

Results for CC1(C)CC(=O)C(=CN2CCN(C(=O)c3ccco3)CC2)C(=O)C1 ?
HTT aggregate: 12%; Tau fibril ThT: inconclusive; Tau FP inhib: inconclusive; HTT ATP protect: -7%; Tau fluor cs: -19%
